# Records with an inconclusive call do not appear. Active and inactive are the calls of the source. The call rests on the fitted dose curve; in most records, active means well fitted cell-killing curve with a large enough effect; inconclusive means small, poorly fitted or top-dose-only effect, or effect the other way; inactive means no such curve, though single readings can be large or run the other way.
# Tested on: SKOV3
# Test: Confirmatory qHTS for gynecologic anti-cancer compounds from libraries of approved drugs and bioactive compounds; further: nearly all actives have a fitted effect of over 55% in size
# Settings: gynecologic cancer cell panel viability, ATPlite luminescence, 48 h; series mostly up to 57.6 µM
# Summary of the method: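 Seeding 1,000 cells per well preceded overnight (16 h) attachment, after which 48 h drug treatment across 57.5 uM–0.977 nM (11 points) was applied. Remaining cellular ATP, detected by ATPlite luminescence, defined IC50.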
row,SMILES,outcome
1,CCC(=O)O[C@H]1CC[C@H]2[C@@H]3CCC4=CC(=O)CC[C@]4(C)[C@H]3CC[C@]12C,inactive
2,C=C(C)[C@H]1Cc2c(ccc3c2O[C@@H]2COc4cc(OC)c(OC)cc4[C@@H]2C3=O)O1,inactive
3,O=C(O)Cc1ccccc1,inactive
4,CCOc1ccccc1-n1c(C(C)N2CCN(C(=O)COc3ccc(Cl)cc3)CC2)nc2ccccc2c1=O (stereo not given),inactive
5,C[C@]12CC[C@H]3[C@@H](CCC4=CC(=O)CC[C@@H]43)[C@@H]1CC[C@@H]2OC(=O)CCc1ccccc1,inactive

# From PubChem BioAssay AID1345085 (National Center for Advancing Translational Sciences (NCATS), 2018)
